Assay results as given in PubChem BioAssay (EPA / NIEHS).
Records with an inconclusive call do not appear. Activity calls are given as the source filed them. How the source made its calls, unless noted: active means hit-call score of the fitted dose curve at least 0.9, where 1 is the maximum; inactive means score below 0.9.

Tests used:
[1] = read-out: Macrophage colony-stimulating factor (MCSF), CSF1 (gene 1435); test: BSK_LPS_MCSF: BioMAP Diversity Plus: LPS Assay for Macrophage colony-stimulating factor (MCSF) Biomarker Activity (AID 2283083); conditions: primary human HUVEC with PBMC; actives raise or lower the signal
Outline: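 Compound is added to a human vascular primary co-culture of umbilical vein endothelium and blood mononuclear cells. After 24 h, M-CSF is quantified by ELISA. Signal changes are fitted in both directions against DMSO.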

[2] = read-out: Tissue Factor, F3 (gene 2152); test: BSK_LPS_TissueFactor: BioMAP Diversity Plus: LPS Assay for Tissue Factor Biomarker Activity (AID 2283084); conditions: primary human HUVEC with PBMC; actives raise or lower the signal
Outline: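 In this co-culture system of umbilical vein endothelium with PBMC, stimulated with LPS, cell-surface CD142 is detected by ELISA at 24 h. Endpoint values derive from bidirectional fitting, DMSO serving as baseline.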

[3] = read-out: Tumor necrosis factor (Homo sapiens) (UniProt P01375); test: BSK_LPS_TNFa: BioMAP Diversity Plus: LPS Assay for Tumour Necrosis Factor alpha (TNFa) Biomarker Activity (AID 2283085); conditions: primary human HUVEC with PBMC; actives raise or lower the signal;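 on AC50: TNFa protein level quantified by ELISA in the co-culture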
Outline: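 Read-out is ELISA of TNFa in primary human endothelial cell–PBMC co-cultures at 24 h after compound. Activity in either direction was fitted against DMSO.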

[4] = read-out: Vascular cell adhesion molecule 1 (VCAM1), VCAM1 (gene 7412); test: BSK_LPS_VCAM1: BioMAP Diversity Plus: LPS Assay for Vascular cell adhesion molecule 1 (VCAM1) Biomarker Activity (AID 2283086); conditions: primary human HUVEC with PBMC; actives raise or lower the signal
Outline: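 HUVEC + PBMC co-culture, LPS system; compound 24 h; VCAM-1 by ELISA; bidirectional fit vs DMSO control; parallel SRB (0.1%, TCA-fixed, 560 nm) for cytotoxicity.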

CD38, CD38 (gene 952) = test: BSK_SAg_CD38: BioMAP Diversity Plus: SAg Assay for CD38 Biomarker Activity (AID 2283087); conditions: primary human HUVEC with PBMC; actives raise or lower the signal
Outline: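 Human HUVEC plus PBMC co-culture stimulated with superantigen; CD38 measured by ELISA 24 h after chemical dosing. Fluorescence read-out, bidirectional fit against DMSO; cytotoxicity tracked in parallel by SRB and Alamar Blue.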

CD40, CD40 (gene 958) = test: BSK_SAg_CD40: BioMAP Diversity Plus: SAg Assay for CD40 Biomarker Activity (AID 2283088); conditions: primary human HUVEC with PBMC; actives raise or lower the signal
Outline: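 Fluorescence ELISA read-out of CD40 from umbilical vein endothelium plus peripheral blood mononuclear cells, sampled 24 h after dosing. Values come from bidirectional curve fitting with DMSO as baseline.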

CD69, CD69 (gene 969) = test: BSK_SAg_CD69: BioMAP Diversity Plus: SAg Assay for CD69 Biomarker Activity (AID 2283089); conditions: primary human HUVEC with PBMC; actives raise or lower the signal
Outline: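 HUVEC co-cultured with PBMC were dosed with chemical, and CD69 was measured by ELISA with fluorescence read-out 24 h later. Bidirectional curve fitting used DMSO as negative control and activity baseline.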

[5] = read-out: E-selectin (Homo sapiens) (UniProt P16581); test: BSK_SAg_Eselectin: BioMAP Diversity Plus: SAg Assay for Eselectin Biomarker Activity (AID 2283091); conditions: primary human HUVEC with PBMC; actives raise or lower the signal
Outline: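 Primary human endothelial cells and peripheral blood mononuclear cells were co-cultured and exposed to chemical for 24 hours. E-selectin levels were then quantified by ELISA, with bidirectional curve fitting normalised to DMSO controls.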

[6] = read-out: Monokine induced gamma interferon (MIG), CXCL9 (gene 4283); test: BSK_SAg_MIG: BioMAP Diversity Plus: SAg Assay for Monokine induced gamma interferon (MIG) Biomarker Activity (AID 2283092); conditions: primary human HUVEC with PBMC; actives raise or lower the signal
Outline: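 HUVEC plus human PBMC co-culture, chemicals dosed and MIG (CXCL9) quantified by ELISA at 24 h. Bidirectional curve fitting against DMSO as negative control and baseline, so both gain and loss of signal count as activity.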

[7] = BSK_SAg_PBMCCytotoxicity: PBMC Cytotoxicity Assessment in the BioMAP Diversity Plus: SAg Assay (AID 2283093); conditions: primary human HUVEC with PBMC;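 further: PBMC viability measured as Alamar Blue reduction fluorescence at 546/580 nm; fitted both ways against DMSO so a hit may be loss or gain of signal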;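 on AC50: PBMC superantigen activated with SEB plus TSST-1 one hour after compound addition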
Outline: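 Compound added to 75,000 PBMC/well for 1 h; SEB and TSST-1 then added at 20 ng/mL final each; 90 h incubation; Alamar Blue 6 h; read 546/580 nm ex/em. Activity fitted bidirectionally relative to DMSO baseline.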

[8] = read-out: Interleukin-8 (IL8), CXCL8 (gene 3576); test: BSK_SAg_IL8: BioMAP Diversity Plus: SAg Assay for Interleukin-8 (IL8) Biomarker Activity (AID 2283094); conditions: primary human HUVEC with PBMC; actives raise or lower the signal
Outline: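 ELISA read-out of IL-8 in a primary human vascular co-culture (umbilical vein endothelium plus PBMC), taken 24 h after compound addition. Values derive from bidirectional fits against DMSO negative controls.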

[9] = BSK_SAg_Proliferation: Cell Proliferation Assessment in the BioMAP Diversity Plus: SAg Assay (AID 2283095); conditions: primary human HUVEC with PBMC;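 further: relative cell number as total protein by SRB absorbance in sub-confluent culture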
Outline: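 Cells (endothelium plus PBMC, human primary) were dosed with chemical, cultured 96 h, fixed in 10% TCA and stained with 0.1% SRB. Absorbance at 560 nm gave relative protein, fitted bidirectionally relative to DMSO.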

[10] = BSK_SAg_SRB: Viability Assessment in the BioMAP Diversity Plus: SAg Assay (AID 2283096); conditions: primary human HUVEC with PBMC;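 further: cells read one day after compound addition; hits may be either gain or loss of signal compared with DMSO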
Outline: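 Total protein by sulforhodamine B staining, 24 h after dosing, in HUVEC–PBMC co-culture; DMSO-referenced bidirectional fitting.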

[11] = target: human CYP2A6, CYP2A6 (gene 1548) (UniProt P11509); test: NVS_ADME_hCYP2A6: NovaScreen (NVS) CYP450-related Enzyme Activity (ADME) Assay for human CYP2A6 (AID 2283099; active means hit-call score of the fitted dose curve at least 0.9, where 1 is the maximum)
Outline: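 Recombinant human CYP2A6 from insect cells was incubated with chemical for 0.5 h and activity read by fluorescence. Single-concentration duplicates at 10 uM preceded concentration-response testing to 20 uM, with activity referenced to acetonitrile.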

[12] = target: human CYP2B6, CYP2B6 (gene 1555) (UniProt P20813); test: NVS_ADME_hCYP2B6: NovaScreen (NVS) CYP450-related Enzyme Activity (ADME) Assay for human CYP2B6 (AID 2283101; active means hit-call score of the fitted dose curve at least 0.9, where 1 is the maximum)
Outline: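 Recombinant human CYP2B6 with fluorogenic substrate, read by fluorescence intensity 1 h after dosing. Primary screen in duplicate at 10 uM, actives followed in concentration series; signal loss relative to acetonitrile control.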

[13] = target: human CYP1A2, CYP1A2 (gene 1544) (UniProt P05177); test: NVS_ADME_hCYP1A2: NovaScreen (NVS) CYP450-related Enzyme Activity (ADME) Assay for human CYP1A2 (AID 2283102; active means hit-call score of the fitted dose curve at least 0.9, where 1 is the maximum)
Outline: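 Compounds were tested at 10 uM in duplicate against recombinant CYP1A2 produced in insect cells. Enzyme activity was measured by fluorescence 0.5 h after dosing, with loss of signal versus acetonitrile control. Active compounds were re-tested in concentration series.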

[14] = target: human CYP2D6, CYP2D6 (gene 1565) (UniProt P10635); test: NVS_ADME_hCYP2D6: NovaScreen (NVS) CYP450-related Enzyme Activity (ADME) Assay for human CYP2D6 (AID 2283107; active means hit-call score of the fitted dose curve at least 0.9, where 1 is the maximum)
Outline: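 Compounds were first tested in duplicate at 10 uM against recombinant enzyme produced in insect cells, with substrate turnover measured by fluorescence after 1 hour. Decreased signal, referenced to acetonitrile vehicle, was taken as reduced enzyme activity. Active chemicals went on to concentration-response testing.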

[15] = target: human CYP1A1, CYP1A1 (gene 1543) (UniProt P04798); test: NVS_ADME_hCYP1A1: NovaScreen (NVS) CYP450-related Enzyme Activity (ADME) Assay for human CYP1A1 (AID 2283100; active means hit-call score of the fitted dose curve at least 0.9, where 1 is the maximum)
Outline: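 Compounds first went through duplicate single-concentration testing at 10 uM against purified CYP1A1. Those passing a threshold such as 30% inhibition entered singleton dose-response, highest concentration 20 uM. Signal was fluorescence measured after 1 hour.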

Measured: AC50

Sequence of E-selectin (Homo sapiens) (P16581 whole entry, looked up): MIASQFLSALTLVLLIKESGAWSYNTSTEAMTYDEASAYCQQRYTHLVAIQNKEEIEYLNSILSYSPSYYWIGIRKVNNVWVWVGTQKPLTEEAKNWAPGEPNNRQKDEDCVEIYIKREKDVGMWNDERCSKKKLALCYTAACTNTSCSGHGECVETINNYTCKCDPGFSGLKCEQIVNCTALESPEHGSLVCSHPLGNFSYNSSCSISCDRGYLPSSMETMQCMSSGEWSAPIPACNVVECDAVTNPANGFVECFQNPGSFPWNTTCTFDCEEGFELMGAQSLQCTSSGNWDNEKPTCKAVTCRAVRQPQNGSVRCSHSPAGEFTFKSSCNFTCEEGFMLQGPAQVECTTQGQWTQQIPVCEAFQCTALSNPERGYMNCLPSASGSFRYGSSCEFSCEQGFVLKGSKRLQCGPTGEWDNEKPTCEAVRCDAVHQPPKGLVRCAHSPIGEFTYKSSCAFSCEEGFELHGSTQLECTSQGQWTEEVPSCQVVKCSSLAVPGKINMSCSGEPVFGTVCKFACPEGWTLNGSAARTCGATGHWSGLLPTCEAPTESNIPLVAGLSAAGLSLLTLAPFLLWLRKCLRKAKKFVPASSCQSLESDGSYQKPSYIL
Sequence of Tumor necrosis factor (Homo sapiens) (P01375 whole entry, looked up): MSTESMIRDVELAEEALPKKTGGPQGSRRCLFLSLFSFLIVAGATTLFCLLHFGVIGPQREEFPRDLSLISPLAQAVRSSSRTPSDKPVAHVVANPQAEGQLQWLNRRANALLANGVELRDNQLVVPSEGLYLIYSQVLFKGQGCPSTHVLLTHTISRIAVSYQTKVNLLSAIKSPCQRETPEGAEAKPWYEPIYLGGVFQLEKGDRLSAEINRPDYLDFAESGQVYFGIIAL
Sequence of human CYP2B6, CYP2B6 (gene 1555) (P20813 whole entry, looked up): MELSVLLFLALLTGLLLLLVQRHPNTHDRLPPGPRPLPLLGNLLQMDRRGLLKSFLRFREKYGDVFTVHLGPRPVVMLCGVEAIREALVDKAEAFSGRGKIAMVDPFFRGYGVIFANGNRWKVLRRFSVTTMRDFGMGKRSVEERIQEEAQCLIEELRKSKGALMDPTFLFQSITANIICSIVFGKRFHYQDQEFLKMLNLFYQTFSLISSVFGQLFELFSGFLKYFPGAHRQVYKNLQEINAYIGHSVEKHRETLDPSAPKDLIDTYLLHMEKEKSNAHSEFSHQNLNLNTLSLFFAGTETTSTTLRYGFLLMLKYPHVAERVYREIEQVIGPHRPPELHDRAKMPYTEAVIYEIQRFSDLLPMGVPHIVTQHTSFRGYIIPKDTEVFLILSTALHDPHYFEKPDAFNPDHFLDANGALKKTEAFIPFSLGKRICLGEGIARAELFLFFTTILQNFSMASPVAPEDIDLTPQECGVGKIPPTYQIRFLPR
Sequence of human CYP2A6, CYP2A6 (gene 1548) (P11509 whole entry, looked up): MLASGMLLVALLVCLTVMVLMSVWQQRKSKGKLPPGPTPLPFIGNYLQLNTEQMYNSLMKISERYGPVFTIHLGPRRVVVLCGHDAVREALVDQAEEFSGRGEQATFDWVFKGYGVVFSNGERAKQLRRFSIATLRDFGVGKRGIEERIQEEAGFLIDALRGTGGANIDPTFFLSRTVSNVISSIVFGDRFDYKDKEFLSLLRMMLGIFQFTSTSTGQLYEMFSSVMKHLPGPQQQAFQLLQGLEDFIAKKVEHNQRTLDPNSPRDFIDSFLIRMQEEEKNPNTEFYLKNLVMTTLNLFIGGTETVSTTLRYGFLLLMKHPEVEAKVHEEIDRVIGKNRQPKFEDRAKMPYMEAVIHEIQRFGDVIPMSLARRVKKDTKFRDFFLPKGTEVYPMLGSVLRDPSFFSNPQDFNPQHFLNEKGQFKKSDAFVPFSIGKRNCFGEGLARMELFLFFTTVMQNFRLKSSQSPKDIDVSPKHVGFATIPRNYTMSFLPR
Sequence of human CYP1A1, CYP1A1 (gene 1543) (P04798 whole entry, looked up): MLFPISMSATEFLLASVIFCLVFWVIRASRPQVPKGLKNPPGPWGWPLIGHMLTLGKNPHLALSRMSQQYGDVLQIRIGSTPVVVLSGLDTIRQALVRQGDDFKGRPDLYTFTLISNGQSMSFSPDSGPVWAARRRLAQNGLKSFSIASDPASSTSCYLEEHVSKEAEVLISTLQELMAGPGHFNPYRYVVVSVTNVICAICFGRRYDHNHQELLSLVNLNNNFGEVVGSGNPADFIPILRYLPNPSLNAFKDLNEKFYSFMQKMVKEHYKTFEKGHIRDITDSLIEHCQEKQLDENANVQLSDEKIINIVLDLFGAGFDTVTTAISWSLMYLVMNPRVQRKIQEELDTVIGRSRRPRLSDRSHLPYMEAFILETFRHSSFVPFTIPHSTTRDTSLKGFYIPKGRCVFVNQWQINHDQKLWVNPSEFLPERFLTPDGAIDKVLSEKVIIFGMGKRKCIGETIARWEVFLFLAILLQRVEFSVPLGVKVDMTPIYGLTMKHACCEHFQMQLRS
Sequence of human CYP1A2, CYP1A2 (gene 1544) (P05177 whole entry, looked up): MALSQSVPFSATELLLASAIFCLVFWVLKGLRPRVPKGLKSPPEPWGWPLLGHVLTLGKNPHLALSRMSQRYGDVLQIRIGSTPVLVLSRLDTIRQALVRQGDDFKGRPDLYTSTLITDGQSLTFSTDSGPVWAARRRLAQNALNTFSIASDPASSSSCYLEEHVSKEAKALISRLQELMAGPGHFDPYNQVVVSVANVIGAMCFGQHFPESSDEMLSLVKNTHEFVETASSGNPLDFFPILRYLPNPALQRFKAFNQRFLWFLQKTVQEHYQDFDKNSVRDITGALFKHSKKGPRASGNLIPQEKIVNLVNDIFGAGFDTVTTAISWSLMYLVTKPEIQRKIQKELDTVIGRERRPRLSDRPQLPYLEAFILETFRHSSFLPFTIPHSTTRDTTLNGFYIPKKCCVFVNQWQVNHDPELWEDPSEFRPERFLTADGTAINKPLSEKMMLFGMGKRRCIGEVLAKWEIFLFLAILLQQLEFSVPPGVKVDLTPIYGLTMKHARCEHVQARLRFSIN
Sequence of human CYP2D6, CYP2D6 (gene 1565) (P10635 whole entry, looked up): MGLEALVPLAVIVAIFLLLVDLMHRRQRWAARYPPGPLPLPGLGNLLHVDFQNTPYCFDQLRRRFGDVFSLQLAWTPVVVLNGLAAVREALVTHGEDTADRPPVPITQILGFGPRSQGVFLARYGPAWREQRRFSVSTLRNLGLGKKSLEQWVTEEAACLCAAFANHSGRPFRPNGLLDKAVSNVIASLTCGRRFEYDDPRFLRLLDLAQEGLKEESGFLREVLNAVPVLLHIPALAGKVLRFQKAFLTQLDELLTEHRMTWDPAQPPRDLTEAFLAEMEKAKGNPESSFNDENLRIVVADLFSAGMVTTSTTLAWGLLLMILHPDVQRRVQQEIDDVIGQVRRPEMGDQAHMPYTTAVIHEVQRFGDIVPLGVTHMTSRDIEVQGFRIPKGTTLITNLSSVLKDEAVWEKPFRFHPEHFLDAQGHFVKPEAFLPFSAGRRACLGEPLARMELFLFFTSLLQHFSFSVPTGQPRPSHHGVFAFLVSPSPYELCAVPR

NC1CCCCC1
inactive: [1] | [2] | [3] | [4] | CD38, CD38 (gene 952) | CD40, CD40 (gene 958) | CD69, CD69 (gene 969) | [5] | [6] | [7] | [8] | [9] | [10] | [11] | [12]

S=c1[nH]c2ccccc2s1
active: [2] 2.23 µM | [11] 4.85 µM | [12] 1.28 µM | [14] 6.77 µM
inactive: [1] | [3] | [4] | CD38, CD38 (gene 952) | CD69, CD69 (gene 969) | [5] | [6] | [7] | [8] | [9] | [10] | [13]

COC(=O)[C@H]1[C@H]2C[C@@H]3c4[nH]c5cc(OC)ccc5c4CCN3C[C@H]2C[C@@H](OC(=O)c2cc(OC)c(OC)c(OC)c2)[C@@H]1OC
inactive: [5] | [15]
active: [1] 21.2 µM | [2] 7.64 µM | [3] 28.7 µM | [4] 12 µM | CD38, CD38 (gene 952) 25.7 µM | CD40, CD40 (gene 958) 26.6 µM | [6] 24.5 µM | [7] 23.9 µM | [10] 25.9 µM

O=[Si]=O
inactive: [1] | [2] | [3] | [4] | CD38, CD38 (gene 952) | CD40, CD40 (gene 958) | CD69, CD69 (gene 969) | [5] | [6] | [7] | [8] | [9] | [10]

CCCCCCCC(=O)OC
inactive: [1] | [2] | [3] | [4] | CD38, CD38 (gene 952) | CD40, CD40 (gene 958) | CD69, CD69 (gene 969) | [5] | [6] | [7] | [8] | [9] | [10]

CCCC[C@H]1CN(CC2CCOCC2)C(=O)OC12CCN(C1(C)CCN(C(=O)c3c(C)ncnc3C)CC1)CC2
inactive: [1] | [2] | [3] | [4] | CD38, CD38 (gene 952) | CD40, CD40 (gene 958) | CD69, CD69 (gene 969) | [5] | [6] | [7] | [8] | [9] | [10]

CCC(C)N(C)C(=O)c1cc2ccccc2c(-c2ccccc2Cl)n1 (stereo not given)
inactive: [1] | [2] | [3] | [4] | CD38, CD38 (gene 952) | CD40, CD40 (gene 958) | CD69, CD69 (gene 969) | [5] | [6] | [7] | [8] | [9] | [10] | [15]
